For 1 sequence, binding signal results are on record in publication PMC7862700, “An all-to-all approach to the identification of sequence-specific readers for epigenetic DNA modifications on cytosine”.

What all share (assay): DAPPL (digital affinity profiling via proximity ligation, sequencing); 10 mM Tris-HCl pH 7.5, 50 mM NaCl, 1 mM DTT, 4% glycerol, room temperature, 30 min; GST-TFs on glutathione beads, 16-mer random dsDNA library, 0.1% formaldehyde crosslink after washing; high values mean tight binding
The target in one assay is T1, FEV (Homo sapiens, UniProt Q99581 1-238).
T1 sequence: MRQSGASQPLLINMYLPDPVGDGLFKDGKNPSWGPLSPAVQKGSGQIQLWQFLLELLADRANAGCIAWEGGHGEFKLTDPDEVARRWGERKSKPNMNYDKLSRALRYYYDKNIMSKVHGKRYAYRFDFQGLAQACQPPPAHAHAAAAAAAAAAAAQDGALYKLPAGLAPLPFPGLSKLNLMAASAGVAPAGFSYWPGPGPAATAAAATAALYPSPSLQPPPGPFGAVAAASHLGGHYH
The settings on record: protein: recombinant; tags: N-terminal GST; dsDNA, one strand shown. The gist of the method:
(§1)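 Binding signal is given per hexamer as its read frequency for a factor divided by its frequency in the tag-only sample. GST-fused human transcription factors were expressed in yeast, captured on glutathione beads, barcoded with DNA and pooled with that sample, then incubated with 200 nmole of a 16-mer random double-stranded DNA library in Tris/NaCl/DTT/glycerol buffer for 30 min at room temperature. The pools were then washed, crosslinked, proximity-ligated, amplified by PCR and sequenced on an Illumina NextSeq500.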

For a further assay, the target named is ETV5 (Homo sapiens, UniProt P41161 1-510). The settings on record: protein: recombinant; tags: N-terminal GST; dsDNA, one strand shown. The procedure, abridged: as §1
The next assay concerns the target HSF1 (Homo sapiens, UniProt Q00613 1-529). The following applies: protein: recombinant; tags: N-terminal GST; chain copies: 3; dsDNA, one strand shown. The gist of the method: as §1
The target of another assay is T2, SPIC (Homo sapiens, UniProt Q8N5J4 1-248).
T2 sequence: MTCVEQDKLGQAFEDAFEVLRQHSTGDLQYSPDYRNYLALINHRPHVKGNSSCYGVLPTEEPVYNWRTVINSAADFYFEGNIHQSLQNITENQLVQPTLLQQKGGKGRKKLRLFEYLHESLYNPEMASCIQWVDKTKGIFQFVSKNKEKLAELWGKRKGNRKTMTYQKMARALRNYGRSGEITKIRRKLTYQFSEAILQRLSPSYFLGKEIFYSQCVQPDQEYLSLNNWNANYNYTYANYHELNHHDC
The following applies: protein: recombinant; tags: N-terminal GST; dsDNA, one strand shown. The procedure, abridged: as §1

The next assay concerns the target ELF4 (Homo sapiens, UniProt Q99607 1-663). The settings on record: protein: recombinant; tags: N-terminal GST; dsDNA, one strand shown. The procedure, abridged:
as §1

A further assay concerns the target T3, ELK4 (Homo sapiens, UniProt P28324-2 1-405).
T3 sequence: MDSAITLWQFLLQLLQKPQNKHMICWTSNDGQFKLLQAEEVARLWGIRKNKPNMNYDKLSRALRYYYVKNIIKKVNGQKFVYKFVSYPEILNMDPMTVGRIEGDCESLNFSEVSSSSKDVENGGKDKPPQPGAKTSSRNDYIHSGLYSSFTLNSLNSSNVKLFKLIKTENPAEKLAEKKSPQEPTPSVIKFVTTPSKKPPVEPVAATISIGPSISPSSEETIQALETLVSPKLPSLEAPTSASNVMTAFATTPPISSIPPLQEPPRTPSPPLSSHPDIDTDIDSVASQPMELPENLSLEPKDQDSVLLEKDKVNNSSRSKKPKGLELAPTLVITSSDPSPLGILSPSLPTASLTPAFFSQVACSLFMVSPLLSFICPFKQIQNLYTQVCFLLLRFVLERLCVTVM
The settings on record: protein: recombinant; tags: N-terminal GST; dsDNA, one strand shown. The procedure, abridged:
as §1

The target of another assay is T4, ETV2 (Homo sapiens, UniProt O00321 1-342).
T4 sequence: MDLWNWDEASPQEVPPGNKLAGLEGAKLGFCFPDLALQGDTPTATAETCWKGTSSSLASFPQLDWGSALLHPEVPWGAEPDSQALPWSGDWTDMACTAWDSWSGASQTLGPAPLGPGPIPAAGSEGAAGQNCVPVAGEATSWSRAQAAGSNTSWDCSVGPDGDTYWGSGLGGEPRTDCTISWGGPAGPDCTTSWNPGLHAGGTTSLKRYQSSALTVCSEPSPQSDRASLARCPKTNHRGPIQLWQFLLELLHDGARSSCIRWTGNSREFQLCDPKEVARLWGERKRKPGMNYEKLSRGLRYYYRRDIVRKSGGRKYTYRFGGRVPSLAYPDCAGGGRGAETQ
The settings on record: protein: recombinant; tags: N-terminal GST; dsDNA, one strand shown. The procedure, abridged: as §1

Another assay concerns the target T5, ELF3 (Homo sapiens, UniProt P78545 1-371).
T5 sequence: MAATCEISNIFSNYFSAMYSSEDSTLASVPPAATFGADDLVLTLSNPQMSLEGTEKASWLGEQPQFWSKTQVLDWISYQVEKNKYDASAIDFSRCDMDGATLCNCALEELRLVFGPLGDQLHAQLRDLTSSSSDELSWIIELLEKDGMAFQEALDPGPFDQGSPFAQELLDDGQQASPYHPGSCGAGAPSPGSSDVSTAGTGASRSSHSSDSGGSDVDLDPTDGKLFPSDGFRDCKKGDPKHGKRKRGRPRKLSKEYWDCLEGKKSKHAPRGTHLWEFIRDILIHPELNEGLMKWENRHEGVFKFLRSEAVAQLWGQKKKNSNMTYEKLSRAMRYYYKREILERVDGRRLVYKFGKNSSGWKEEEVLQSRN
The settings on record: protein: recombinant; tags: N-terminal GST; dsDNA, one strand shown. The gist of the method: as §1

For another assay, the target named is CRX (Homo sapiens, UniProt O43186 1-299). The following applies: protein: recombinant; tags: N-terminal GST; dsDNA, one strand shown. The gist of the method:
as §1

The target of a further assay is ETV1 (Homo sapiens, UniProt P50549 1-477). The following applies: protein: recombinant; tags: N-terminal GST; dsDNA, one strand shown. The gist of the method: as §1
In a further assay the target is T6, ERF (Homo sapiens, UniProt P50548 1-548).
T6 sequence: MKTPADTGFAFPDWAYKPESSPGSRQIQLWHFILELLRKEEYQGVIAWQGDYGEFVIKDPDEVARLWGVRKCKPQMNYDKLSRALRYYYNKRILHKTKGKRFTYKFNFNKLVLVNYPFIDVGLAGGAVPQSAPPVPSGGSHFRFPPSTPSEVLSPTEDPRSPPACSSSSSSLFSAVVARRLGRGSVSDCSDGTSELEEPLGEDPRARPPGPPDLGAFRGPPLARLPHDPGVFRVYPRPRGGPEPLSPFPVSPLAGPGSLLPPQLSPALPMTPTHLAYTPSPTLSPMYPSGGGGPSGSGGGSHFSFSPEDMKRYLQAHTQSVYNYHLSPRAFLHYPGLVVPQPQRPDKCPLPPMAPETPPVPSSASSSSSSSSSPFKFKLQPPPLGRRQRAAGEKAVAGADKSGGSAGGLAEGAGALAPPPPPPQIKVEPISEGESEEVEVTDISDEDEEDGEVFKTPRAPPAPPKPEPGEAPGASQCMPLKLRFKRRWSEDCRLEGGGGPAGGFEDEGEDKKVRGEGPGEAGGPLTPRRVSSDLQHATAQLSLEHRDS
The settings on record: protein: recombinant; tags: N-terminal GST; dsDNA, one strand shown. The procedure, abridged:
as §1

The next assay has as its target T7, ETV3L (Homo sapiens, UniProt Q6ZN32 1-361).
T7 sequence: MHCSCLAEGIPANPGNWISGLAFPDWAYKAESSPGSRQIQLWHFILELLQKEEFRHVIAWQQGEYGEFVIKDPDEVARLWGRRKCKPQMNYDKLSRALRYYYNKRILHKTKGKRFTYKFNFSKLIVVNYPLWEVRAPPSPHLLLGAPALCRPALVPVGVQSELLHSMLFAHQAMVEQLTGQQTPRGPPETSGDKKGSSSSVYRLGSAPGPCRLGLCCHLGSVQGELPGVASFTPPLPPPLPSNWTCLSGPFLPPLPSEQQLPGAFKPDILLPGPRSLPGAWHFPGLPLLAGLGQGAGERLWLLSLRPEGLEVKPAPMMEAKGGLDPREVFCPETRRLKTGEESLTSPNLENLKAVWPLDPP
The settings on record: protein: recombinant; tags: N-terminal GST; dsDNA, one strand shown. The gist of the method:
as §1

The target in the next assay is T8, ETS2 (Homo sapiens, UniProt P15036 1-469).
T8 sequence: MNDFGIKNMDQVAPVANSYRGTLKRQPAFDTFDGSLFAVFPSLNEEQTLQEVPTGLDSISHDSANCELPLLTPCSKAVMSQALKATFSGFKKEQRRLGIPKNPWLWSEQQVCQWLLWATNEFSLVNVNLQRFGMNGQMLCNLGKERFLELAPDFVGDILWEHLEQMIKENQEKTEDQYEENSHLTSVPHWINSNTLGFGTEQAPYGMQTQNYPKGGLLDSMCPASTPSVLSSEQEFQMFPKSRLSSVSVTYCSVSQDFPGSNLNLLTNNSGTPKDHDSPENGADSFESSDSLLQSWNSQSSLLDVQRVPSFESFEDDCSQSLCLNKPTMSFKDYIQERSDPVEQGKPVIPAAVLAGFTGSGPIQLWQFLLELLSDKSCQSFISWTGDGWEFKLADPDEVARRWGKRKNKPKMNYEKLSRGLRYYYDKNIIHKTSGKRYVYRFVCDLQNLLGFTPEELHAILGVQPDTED
The settings on record: protein: recombinant; tags: N-terminal GST; dsDNA, one strand shown. The gist of the method: as §1

A further assay concerns the target T9, SPDEF (Homo sapiens, UniProt O95238 1-335).
T9 sequence: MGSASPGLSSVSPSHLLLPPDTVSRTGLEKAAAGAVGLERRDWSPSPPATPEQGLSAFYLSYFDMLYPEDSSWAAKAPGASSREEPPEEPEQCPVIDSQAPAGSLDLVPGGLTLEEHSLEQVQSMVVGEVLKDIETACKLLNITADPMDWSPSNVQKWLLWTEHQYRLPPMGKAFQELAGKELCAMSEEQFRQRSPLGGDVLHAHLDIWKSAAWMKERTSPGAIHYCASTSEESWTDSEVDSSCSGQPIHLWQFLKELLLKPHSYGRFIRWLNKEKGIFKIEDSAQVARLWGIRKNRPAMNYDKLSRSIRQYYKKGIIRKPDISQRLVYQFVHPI
The following applies: protein: recombinant; tags: N-terminal GST; dsDNA, one strand shown. The gist of the method: as §1

The next assay has as its target T10, ETV7 (Homo sapiens, UniProt Q9Y603 1-341).
T10 sequence: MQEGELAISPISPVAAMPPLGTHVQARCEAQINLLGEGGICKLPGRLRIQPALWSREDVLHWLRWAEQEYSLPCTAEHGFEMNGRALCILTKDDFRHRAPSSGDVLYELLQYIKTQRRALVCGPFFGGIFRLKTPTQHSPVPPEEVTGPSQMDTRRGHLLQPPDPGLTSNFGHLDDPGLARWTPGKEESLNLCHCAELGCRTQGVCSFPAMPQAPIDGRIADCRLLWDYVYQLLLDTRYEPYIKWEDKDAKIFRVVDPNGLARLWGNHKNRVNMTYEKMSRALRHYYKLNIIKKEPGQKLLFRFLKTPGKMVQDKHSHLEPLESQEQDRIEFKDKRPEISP
The settings on record: protein: recombinant; tags: N-terminal GST; dsDNA, one strand shown. The gist of the method: as §1

The next assay has as its target T11, ELF5 (Homo sapiens, UniProt Q9UKW6-2 1-255).
T11 sequence: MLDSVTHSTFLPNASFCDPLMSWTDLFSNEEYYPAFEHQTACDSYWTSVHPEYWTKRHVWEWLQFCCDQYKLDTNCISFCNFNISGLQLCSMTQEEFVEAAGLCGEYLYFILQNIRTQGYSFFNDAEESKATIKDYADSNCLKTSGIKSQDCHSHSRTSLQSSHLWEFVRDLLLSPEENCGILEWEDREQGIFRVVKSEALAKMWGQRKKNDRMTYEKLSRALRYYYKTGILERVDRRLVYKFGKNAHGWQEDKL
The following applies: protein: recombinant; tags: N-terminal GST; dsDNA, one strand shown. The gist of the method: as §1

The next assay concerns the target T12, ETV3 (Homo sapiens, UniProt P41162-2 1-143).
T12 sequence: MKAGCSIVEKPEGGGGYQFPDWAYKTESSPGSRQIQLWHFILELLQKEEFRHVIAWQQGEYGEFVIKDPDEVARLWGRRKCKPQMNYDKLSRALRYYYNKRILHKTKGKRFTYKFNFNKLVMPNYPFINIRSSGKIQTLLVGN
The following applies: protein: recombinant; tags: N-terminal GST; dsDNA, one strand shown. The procedure, abridged: as §1

For a further assay, the target named is ETV6 (Homo sapiens, UniProt P41212 1-452). The following applies: protein: recombinant; tags: N-terminal GST; dsDNA, one strand shown. The gist of the method:
as §1

Chain of ETV1 (P50549 whole entry): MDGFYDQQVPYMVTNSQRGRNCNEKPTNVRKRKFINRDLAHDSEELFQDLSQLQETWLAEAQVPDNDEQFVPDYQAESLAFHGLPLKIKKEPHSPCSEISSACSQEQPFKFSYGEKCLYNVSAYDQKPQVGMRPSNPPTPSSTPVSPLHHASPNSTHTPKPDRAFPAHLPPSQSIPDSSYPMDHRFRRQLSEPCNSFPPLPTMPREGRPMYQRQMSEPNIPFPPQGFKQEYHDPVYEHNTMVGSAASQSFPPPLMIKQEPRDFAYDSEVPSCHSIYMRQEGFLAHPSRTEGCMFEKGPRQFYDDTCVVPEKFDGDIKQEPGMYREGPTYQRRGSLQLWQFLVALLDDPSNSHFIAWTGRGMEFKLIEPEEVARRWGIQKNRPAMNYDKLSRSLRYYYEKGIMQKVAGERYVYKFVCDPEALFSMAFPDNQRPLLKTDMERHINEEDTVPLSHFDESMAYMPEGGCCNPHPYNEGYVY
Chain of CRX (O43186 whole entry): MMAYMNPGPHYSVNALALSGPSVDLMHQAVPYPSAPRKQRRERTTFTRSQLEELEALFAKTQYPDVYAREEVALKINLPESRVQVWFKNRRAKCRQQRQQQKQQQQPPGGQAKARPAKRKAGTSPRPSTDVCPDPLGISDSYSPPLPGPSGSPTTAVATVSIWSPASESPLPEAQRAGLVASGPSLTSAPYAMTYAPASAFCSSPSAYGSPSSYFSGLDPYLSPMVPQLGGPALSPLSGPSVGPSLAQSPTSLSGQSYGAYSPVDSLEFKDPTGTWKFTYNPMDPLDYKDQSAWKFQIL
Chain of ETV6 (P41212 whole entry): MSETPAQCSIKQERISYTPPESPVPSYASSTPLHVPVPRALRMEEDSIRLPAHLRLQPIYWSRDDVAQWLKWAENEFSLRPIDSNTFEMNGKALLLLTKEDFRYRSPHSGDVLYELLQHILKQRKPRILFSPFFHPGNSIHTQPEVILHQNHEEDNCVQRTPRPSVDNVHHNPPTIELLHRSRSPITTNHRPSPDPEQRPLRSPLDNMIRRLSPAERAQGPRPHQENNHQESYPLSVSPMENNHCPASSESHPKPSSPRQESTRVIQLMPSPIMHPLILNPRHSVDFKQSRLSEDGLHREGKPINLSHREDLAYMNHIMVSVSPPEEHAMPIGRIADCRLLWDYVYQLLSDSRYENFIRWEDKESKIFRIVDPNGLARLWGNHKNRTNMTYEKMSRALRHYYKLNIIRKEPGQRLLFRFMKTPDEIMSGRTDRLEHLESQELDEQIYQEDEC
Chain of ELF4 (Q99607 whole entry): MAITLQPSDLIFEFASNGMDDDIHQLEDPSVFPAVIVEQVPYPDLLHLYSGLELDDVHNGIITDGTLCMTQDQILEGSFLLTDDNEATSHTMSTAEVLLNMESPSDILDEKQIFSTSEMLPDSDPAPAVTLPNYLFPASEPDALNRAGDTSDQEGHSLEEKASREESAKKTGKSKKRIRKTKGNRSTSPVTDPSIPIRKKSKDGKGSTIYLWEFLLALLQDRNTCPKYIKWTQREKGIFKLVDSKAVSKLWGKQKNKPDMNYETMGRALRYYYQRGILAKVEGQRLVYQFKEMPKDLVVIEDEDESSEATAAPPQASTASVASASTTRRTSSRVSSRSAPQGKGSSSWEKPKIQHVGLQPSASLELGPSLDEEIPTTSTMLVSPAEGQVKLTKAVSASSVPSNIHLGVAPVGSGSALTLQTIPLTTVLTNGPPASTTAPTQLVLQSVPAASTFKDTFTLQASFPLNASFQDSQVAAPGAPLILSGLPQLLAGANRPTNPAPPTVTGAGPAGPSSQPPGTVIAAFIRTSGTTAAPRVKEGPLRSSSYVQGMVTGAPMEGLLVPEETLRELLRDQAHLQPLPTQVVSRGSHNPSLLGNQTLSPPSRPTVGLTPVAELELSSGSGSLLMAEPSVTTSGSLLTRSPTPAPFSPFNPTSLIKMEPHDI
Chain of ETV5 (P41161 whole entry): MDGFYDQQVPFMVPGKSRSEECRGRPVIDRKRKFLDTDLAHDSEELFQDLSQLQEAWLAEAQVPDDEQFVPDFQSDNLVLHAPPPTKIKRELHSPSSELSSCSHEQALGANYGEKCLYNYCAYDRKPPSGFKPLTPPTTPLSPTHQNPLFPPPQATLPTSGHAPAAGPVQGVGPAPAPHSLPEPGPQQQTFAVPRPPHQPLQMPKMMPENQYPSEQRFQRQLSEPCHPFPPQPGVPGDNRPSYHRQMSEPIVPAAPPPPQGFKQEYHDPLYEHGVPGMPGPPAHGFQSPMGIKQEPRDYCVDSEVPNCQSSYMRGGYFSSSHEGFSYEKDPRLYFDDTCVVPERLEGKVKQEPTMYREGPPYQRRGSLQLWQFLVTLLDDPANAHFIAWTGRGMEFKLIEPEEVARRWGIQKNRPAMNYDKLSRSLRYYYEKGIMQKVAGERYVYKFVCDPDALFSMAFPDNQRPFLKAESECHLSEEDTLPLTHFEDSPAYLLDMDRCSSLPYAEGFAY
Chain of HSF1 (Q00613 whole entry): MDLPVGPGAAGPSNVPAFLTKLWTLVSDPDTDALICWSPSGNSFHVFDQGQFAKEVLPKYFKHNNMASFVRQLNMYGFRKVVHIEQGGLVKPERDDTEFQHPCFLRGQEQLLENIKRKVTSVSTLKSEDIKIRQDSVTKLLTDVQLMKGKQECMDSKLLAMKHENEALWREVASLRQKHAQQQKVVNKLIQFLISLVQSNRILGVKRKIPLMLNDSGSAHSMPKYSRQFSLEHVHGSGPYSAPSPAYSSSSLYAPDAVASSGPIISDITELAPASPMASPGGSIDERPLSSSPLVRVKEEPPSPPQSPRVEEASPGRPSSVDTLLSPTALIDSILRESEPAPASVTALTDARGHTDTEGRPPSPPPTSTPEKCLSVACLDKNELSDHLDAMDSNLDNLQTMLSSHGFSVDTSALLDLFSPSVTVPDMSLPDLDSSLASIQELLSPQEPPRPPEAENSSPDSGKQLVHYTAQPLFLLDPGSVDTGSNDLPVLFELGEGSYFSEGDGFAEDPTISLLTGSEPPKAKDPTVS

As for CCAATT, the binding signal with FEV was 1.23 fold enrichment (6-mer frequency, TF over GST control); with ETV5, 1.26 fold enrichment (6-mer frequency, TF over GST control); with HSF1, 1.09 fold enrichment (6-mer frequency, TF over GST control); with SPIC, 1.31 fold enrichment (6-mer frequency, TF over GST control); with ELF4, 1.32 fold enrichment (6-mer frequency, TF over GST control); with ELK4 it was 1.09 fold enrichment (6-mer frequency, TF over GST control). The binding signal with ETV2 is 1.27 fold enrichment (6-mer frequency, TF over GST control); with ELF3 it was 1.39 fold enrichment (6-mer frequency, TF over GST control); with CRX it was 1.05 fold enrichment (6-mer frequency, TF over GST control); with ETV1, 1.26 fold enrichment (6-mer frequency, TF over GST control); with ERF, 1.23 fold enrichment (6-mer frequency, TF over GST control); with ETV3L, 1.24 fold enrichment (6-mer frequency, TF over GST control). The binding signal with ETS2 is 1.25 fold enrichment (6-mer frequency, TF over GST control); in the assay with SPDEF it was 1.19 fold enrichment (6-mer frequency, TF over GST control); with ETV7, 1.21 fold enrichment (6-mer frequency, TF over GST control); with ELF5 it was 1.14 fold enrichment (6-mer frequency, TF over GST control); in the assay with ETV3, 1.23 fold enrichment (6-mer frequency, TF over GST control); with ETV6, 1.24 fold enrichment (6-mer frequency, TF over GST control).
